Data as given in PubChem BioAssay AID1347165 (National Center for Advancing Translational Sciences (NCATS), 2019).
The whole screen tested about 220,000 compounds, of which about 5,700 (2.6%) were called active. Entries that show only a call come without a potency. Inconclusive results (about 18%) are left out. This is one part of a sample in which actives are shown more often than they occur. The call rests on the fitted dose curve; in most records, active means well fitted inhibition curve with a large enough effect; inconclusive means small, poorly fitted or top-dose-only effect; inactive means no such curve, though single readings can be large or run the other way.

Target: Lysine-specific demethylase 5B (Homo sapiens) (UniProt Q9UGL1)
Assay: Primary screen for KDM5B Histone Demethylases FDH-coupled qHTS; further: nearly all actives have a fitted effect of over 70% in size
Details: FDH-coupled NADH fluorescence (FDH is formaldehyde dehydrogenase); series mostly up to 57.7 µM
Outline: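 qHTS format, multiple compound concentrations. Buffer 50 mM HEPES pH 7.5/0.01% Tween-20; 200 nM KDM5BΔAP final; 10 min compound preincubation; substrate-mix levels 12.5 µM peptide, 25 µM α-KG, 0.25 mM NAD⁺; 30 min RT; ΔRFU.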
Potency means the concentration at half of the fitted maximal effect.

Sequence of Lysine-specific demethylase 5B (Homo sapiens) (Q9UGL1 whole entry, looked up): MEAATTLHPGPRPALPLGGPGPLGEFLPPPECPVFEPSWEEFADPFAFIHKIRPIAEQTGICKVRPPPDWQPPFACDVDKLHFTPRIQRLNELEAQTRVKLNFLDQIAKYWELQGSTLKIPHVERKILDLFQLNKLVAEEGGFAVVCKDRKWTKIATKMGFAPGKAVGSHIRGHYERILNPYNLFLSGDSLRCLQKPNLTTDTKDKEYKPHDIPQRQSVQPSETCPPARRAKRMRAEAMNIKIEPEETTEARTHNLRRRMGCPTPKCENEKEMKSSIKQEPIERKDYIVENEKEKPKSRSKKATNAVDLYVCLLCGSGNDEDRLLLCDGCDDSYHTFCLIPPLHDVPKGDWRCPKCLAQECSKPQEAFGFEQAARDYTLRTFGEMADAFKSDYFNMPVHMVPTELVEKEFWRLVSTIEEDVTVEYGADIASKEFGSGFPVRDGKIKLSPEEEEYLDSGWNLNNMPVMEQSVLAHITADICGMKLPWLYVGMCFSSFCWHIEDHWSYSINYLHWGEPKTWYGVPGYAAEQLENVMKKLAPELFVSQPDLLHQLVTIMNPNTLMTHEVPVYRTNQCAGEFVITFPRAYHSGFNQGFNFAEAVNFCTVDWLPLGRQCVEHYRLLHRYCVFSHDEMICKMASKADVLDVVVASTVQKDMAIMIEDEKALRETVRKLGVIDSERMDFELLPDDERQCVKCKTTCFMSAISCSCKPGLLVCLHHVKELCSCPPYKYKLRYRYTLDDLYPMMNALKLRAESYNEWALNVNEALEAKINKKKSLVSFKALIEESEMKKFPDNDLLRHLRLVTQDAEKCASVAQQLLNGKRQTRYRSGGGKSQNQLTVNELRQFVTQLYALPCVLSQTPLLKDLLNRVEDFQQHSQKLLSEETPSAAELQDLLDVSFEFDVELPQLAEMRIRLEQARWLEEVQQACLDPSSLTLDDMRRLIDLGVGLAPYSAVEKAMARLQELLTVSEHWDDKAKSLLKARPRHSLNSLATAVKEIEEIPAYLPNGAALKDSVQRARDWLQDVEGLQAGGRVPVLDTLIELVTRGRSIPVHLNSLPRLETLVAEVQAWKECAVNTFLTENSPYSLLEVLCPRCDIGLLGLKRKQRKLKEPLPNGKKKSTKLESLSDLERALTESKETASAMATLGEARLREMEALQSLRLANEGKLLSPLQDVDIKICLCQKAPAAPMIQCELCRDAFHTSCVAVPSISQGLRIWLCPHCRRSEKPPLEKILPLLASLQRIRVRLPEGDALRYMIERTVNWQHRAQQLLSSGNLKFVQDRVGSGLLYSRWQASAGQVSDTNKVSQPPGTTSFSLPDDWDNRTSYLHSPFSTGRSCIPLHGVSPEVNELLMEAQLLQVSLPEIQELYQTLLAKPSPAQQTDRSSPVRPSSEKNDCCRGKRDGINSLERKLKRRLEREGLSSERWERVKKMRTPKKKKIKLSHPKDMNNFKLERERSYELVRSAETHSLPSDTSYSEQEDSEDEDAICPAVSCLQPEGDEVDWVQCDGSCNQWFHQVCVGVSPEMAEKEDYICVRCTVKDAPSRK

Row | Compound | Potency
1 | O=C(NCc1ccc(CN2CCCCC2)cc1)c1cc2ccccc2oc1=O | inactive
2 | Cn1ncc2c(C(=O)NCc3cccnc3)cc(C(C)(C)C)nc21 | 100 µM (active)
3 | COc1ccccc1C(=O)N1CCc2c(nc3cc(-c4ccccc4Cl)[nH]n3c2=O)C1 | 22.4 µM (active)
4 | Cc1cccc(-c2nc3cnccn3c2NCCC(=O)N2CCCCCC2)c1 | 28.2 µM (active)
5 | Cn1ncc2c(Nc3cccc4c3CCCC4)ncnc21 | inactive
6 | Cc1ccccc1CNC(=O)c1ccc2c(c1)CCCC2 | inactive
7 | Cc1nn(-c2ncnc3nc[nH]c23)c2c1C(c1ccc(F)cc1F)CC(=O)N2 (stereo not drawn) | inactive
8 | COc1ccc(C(=O)Nc2cccc(-c3nnc4n3CCCC4)c2)cc1 | inactive
9 | CCc1noc(-c2cn(C3CCN(C(=O)c4ccc(Cl)cc4)C3)nn2)n1 (stereo not drawn) | inactive
10 | COc1ccc(C(=O)N[C@H](c2cnn(C)c2)C2CC(O)C2)c(F)c1F (stereo partly drawn) | inactive
11 | Cc1nn2c(c1-c1ccccc1C(C)C)N(C(=O)c1cnccn1)CCC2 | inactive
12 | CCc1noc(-c2ccn3c(CNC(=O)c4ccco4)nnc3c2)n1 | 28.2 µM (active)
13 | CCOC(=O)C(O)(c1ccc(N(CC)C(=O)Nc2ccc(Cl)cc2)cc1)C(F)(F)F (stereo not drawn) | inactive
14 | NC(N)=N/N=C/c1ccc([N+](=O)[O-])cc1 | inactive
15 | N#Cc1cccc(Oc2cccc3cccnc23)c1C#N | inactive
16 | Cc1noc(-c2cccn3c(CNC(=O)CCc4ccccc4)nnc23)n1 | 22.4 µM (active)
17 | CCc1ccc(C2C(C(=O)Nc3ccccc3)=C(C)Nc3c(C(=O)Nc4ccc(F)cc4)cnn32)cc1 (stereo not drawn) | inactive
18 | CCCCN(CCCC)c1nc2ccccc2nc1C(C#N)C(=O)OC(C)C (stereo not drawn) | inactive
19 | CCN(C(=O)Cc1coc2ccc(C)cc12)c1ccccc1 | inactive
20 | COc1ccc(F)cc1-c1ncc2c(n1)OCCN(CC1CC1)C2=O | 35.5 µM (active)
21 | CC(C)n1nc(C(=O)Nc2ccc(Nc3ccccc3)cc2)c2ccccc2c1=O | inactive
22 | COc1ccc(Oc2c(C)oc3cc(OCC(=O)NCc4ccccc4)ccc3c2=O)cc1 | inactive
23 | COc1ccc(NC(=O)C2CCCN(Cc3nc(-c4ccc(OC)c(OC)c4)no3)C2)cc1OC (stereo not drawn) | inactive
24 | Cc1ccc2c(=O)cc(C(=O)N(Cc3ccc(Cl)cc3)C3CCS(=O)(=O)C3)oc2c1C (stereo not drawn) | inactive
25 | c1ccc(CNCc2cccc3ccccc23)cc1 | inactive
26 | COCCNc1ncccc1-c1noc([C@@H]2CCCN2Cc2ccc3c(c2)OCO3)n1 | 31.6 µM (active)

Row | Compound | Potency
27 | COCCN1C(=O)C(O)=C(C(=O)c2ccc(C)o2)C1c1ccc(O)c(OC)c1 (stereo not drawn) | inactive
28 | CC(NC(=O)/C=C/c1ccsc1)C1CCCO1 (stereo not drawn) | inactive
29 | Cc1ccc(C)c(C(NC(=O)c2ccccc2C)c2cccnc2)c1 (stereo not drawn) | inactive
30 | O=S(=O)(NCCc1csc2nc(-c3ccccc3)nn12)c1cc(Cl)ccc1Cl | inactive
31 | COc1ccc(-c2nc3ccc(C(=O)NCc4ccc(C)cc4)cc3nc2-c2ccc(OC)cc2)cc1 | inactive
32 | CC(C)NC(=O)Nc1cccc(C(=O)Nc2cccc(Cl)c2)c1 | inactive
33 | O=C1Nc2cnccc2C2(CCN(C(=O)c3ccccc3F)C2)O1 (stereo not drawn) | 31.6 µM (active)
34 | O=C(NCc1ccc(F)cc1F)c1nnn2c1COC(c1ccc(Br)cc1)C2 (stereo not drawn) | inactive
35 | COc1ccc(NC(=O)c2c(Cl)cccc2Cl)cc1 | inactive
36 | Cc1ccc(NC(=O)c2cn3c4c(ccc(Cl)c4c2=O)OC(C)C3)cc1C (stereo not drawn) | inactive
37 | O=C(CCn1cncn1)N1CCc2[nH]nc(-c3cccc4ccccc34)c2C1 | inactive
38 | Cn1cc(CC(=O)N2CCCc3ncc(C(=O)N4CCCC[C@@H]4c4ccccc4)cc32)c2ccccc21 | inactive
39 | CCc1ccc2oc(C(=O)Nc3ccccc3Cl)cc(=O)c2c1 | inactive
40 | O=c1[nH]c(C2CCN(Cc3ccccc3)CC2)nc2ccc(F)cc12 | inactive
41 | O=C(CCNc1cnc2cnccn12)NC1CCN(Cc2ccccc2)CC1 | 22.4 µM (active)
42 | CN(Cc1ccccc1)C(=O)C1(C)CCCc2cnc(Nc3cccnc3)nc21 (stereo not drawn) | inactive
43 | Cc1nnn2c(C(=O)NC3CC3)cccc12 | 35.5 µM (active)
44 | COc1ccc(CNC(=O)c2cc3n(n2)CC(c2ccc4c(c2)OCO4)OC3)c(OC)c1 (stereo not drawn) | 31.6 µM (active)
45 | Cc1ccc(C(=O)C(C)Sc2nnc3ccccn23)cc1 (stereo not drawn) | inactive
46 | Cc1ccc(NC(=O)CN(C)C(=O)c2nc(-c3ccccc3)oc2C)cc1 | inactive
47 | Cn1cc(-c2cc3n(n2)CCC(=O)N3CC(=O)NC2CCCCC2)c2ccccc21 | inactive
48 | COc1ccc(OC)c(NC(=O)c2nc3ccccc3nc2N2CCCC2)c1 | inactive
49 | O=C1CCN(C(=O)C2CCN(C(=O)CCCc3ccccc3)CC2)CCCCCCN1 | inactive
50 | CC(C)NC(=O)Nc1ccc(CNC(=O)C2(C#N)CCCC2)cc1 | inactive
51 | CC(C)C(=O)NC(Nc1ccccc1Cl)(C(F)(F)F)C(F)(F)F | inactive
52 | CN(c1ccccc1)c1cc(=O)c2ccnc(NC3CCOCC3)c2o1 | inactive

Row | Compound | Potency
53 | c1csc(CNCC2CCNCC2)c1 | inactive
54 | Cc1cccc(C)c1NC(=O)CSc1nc2c(cc1C#N)CCCC2 | inactive
55 | CC(=O)Nc1cccc(-c2n[nH]c3c2CC(=O)N(Cc2ccccc2F)C3)c1 | inactive
56 | CCc1cc(=O)oc2c(C)c(OCC(=O)NCCN3CCOCC3)ccc12 | inactive
57 | Cc1cnc(C(=O)N(C)Cc2ccc(Cl)s2)cn1 | inactive
58 | COc1ccc(-n2c3c(cc(-c4ncnn4-c4ccc(C)cc4C)c2=O)C(=O)CC(C)(C)C3)cc1 | inactive
59 | COc1ccc(C(C)=O)cc1CN1CCN(C/C=C/c2ccccc2)CC1 | inactive
60 | CCCNC(=O)C(NC(=O)c1cccc(OC)c1)C1CCN(C(=O)c2ccccc2F)CC1 (stereo not drawn) | inactive
61 | Fc1ccc(Nc2nc(-c3ccccc3F)no2)cc1 | inactive
62 | O=C(c1ccsc1)N1CCN(c2nnc3ccc(C(F)(F)F)cn23)CC1 | inactive
63 | Cc1ccc(CNC(=O)c2c(O)nc3c(C)cccn3c2=O)cc1 | inactive
64 | O=C(CN1N=C(c2ccccc2F)c2cc(Cl)ccc2S1(=O)=O)Nc1cc(F)ccc1F | inactive
65 | COc1ccc2c(c1)C=C(C(=O)NCc1cc(Br)ccc1OC)CO2 | inactive
66 | COc1ccc(OC2CN(CC3CCCCC3)C2)cc1 | inactive
67 | O=C1CC(c2noc(-c3ccc(F)c(Cl)c3)n2)CN1c1ccc(F)cc1 (stereo not drawn) | inactive
68 | C=CCNC(=O)c1ccc2ccnn2c1 | 31.6 µM (active)
69 | CN1CCN(c2oc(-c3ccccc3)nc2S(=O)(=O)c2ccc3c(c2)OCCO3)CC1 | inactive
70 | COC(=O)c1ccc(COc2c(Cl)cccc2Cl)cc1 | inactive
71 | Cc1ccc(S(=O)(=O)N2CC(C)N(S(C)(=O)=O)C2)cc1 (stereo not drawn) | inactive
72 | CC(OC(=O)CCCc1c[nH]c2ccccc12)C(=O)NC(N)=O (stereo not drawn) | inactive
73 | O=c1oc2ccccc2c2nc(-c3ccccc3)c(-c3ccccc3)nc12 | inactive
74 | COc1ccc(-c2cc3nc4c(c(=O)n3[nH]2)CCN(C(=O)c2ccccc2C)C4)cc1 | 20 µM (active)
75 | CC(C)(C)C(=O)Cn1ccn2nc3c(c2c1=O)CCCC3 | inactive
76 | Fc1ccc(Cc2nc3nccc(-c4ccco4)n3n2)cc1 | 20 µM (active)
77 | CCCn1nc(C(=O)OCc2nc(N)nc(Nc3ccccc3C)n2)c2ccccc2c1=O | inactive
78 | COc1ccc(C(=O)C(C)OC(=O)c2nn(C)c(=O)c3ccccc23)cc1 (stereo not drawn) | inactive

Row | Compound | Potency
79 | C=CCOC(=O)Nc1nc2c(s1)C[C@@H]1[C@](C)(CO)[C@H](O)CC[C@@]1(C)[C@@H]2CC(=O)N(CC)CC | inactive
80 | O=C(O)CC1(CC(=O)NC2CCN(Cc3ccccc3)CC2)CCCC1 | inactive
81 | Cc1cc(C)n(CC(=O)N2CCCC3(C2)Nc2cccnc2NC3=NC2CCCC2)n1 (stereo not drawn) | 28.2 µM (active)
82 | CCC(C)NC(=O)c1ccc(NC(=O)CC2SC(N3CCCCC3)=NC2=O)cc1 (stereo not drawn) | inactive
83 | CCC(C)c1ccc(-n2c(SCC(=O)N3CCC3)nc3ccccc3c2=O)cc1 (stereo not drawn) | inactive
84 | CCNC(=O)Nc1ccc(S(=O)(=O)Nc2cnc(C)nc2C)cc1 | inactive
85 | COc1ccc(CNC(=O)C2CCCC2)cc1 | inactive
86 | CC(=O)NC1(C)CN(Cc2ccc(-c3ccc4c(ccn4C)c3)s2)C1 | 35.5 µM (active)
87 | FC(F)(F)c1ccc(CCNC(=S)NC2CC2)cc1 | inactive
88 | CCc1nc2ccc(C(=O)NCCCN(CC)CC)cc2nc1CC | inactive
89 | O=S(=O)(NCCc1cn2ccccc2n1)c1cc(Cl)ccc1Cl | inactive
90 | CC(C)NC(=O)N1Cc2[nH]cnc2C[C@H]1c1nc(-c2ccc(Cl)cc2)no1 | 31.6 µM (active)
91 | COCCN1C(=O)c2cccn2CC1CNC(=O)c1cc2ccccc2[nH]1 (stereo not drawn) | 28.2 µM (active)
92 | COc1cccc(CC(=O)NCCc2noc(-c3cccnc3)n2)c1 | inactive
93 | C=CCNC(=O)C[C@@H]1CCN(C(=O)c2cccnc2)C[C@@H]1CC | inactive
94 | Cc1cc(C)c(NC(=O)CN(C)Cc2coc(-c3ccccc3)n2)c(C)c1 | inactive
95 | CSc1ccc(/C=N/Nc2c(Cl)cc(Cl)cc2Cl)cc1 | inactive
96 | COc1ccc(-c2cc(N3CCCN(C(=O)c4ccc(OC)cc4C)CC3)n[nH]2)cc1 | inactive
97 | COc1ccc(CC(=O)NC(CCSC)c2nc3ccccc3[nH]2)cc1 (stereo not drawn) | inactive
98 | Fc1ccc(NC(=S)NCC(c2ccccc2)c2ccccc2)cc1 | inactive
99 | c1coc(-c2nc(-c3cccs3)no2)c1 | inactive
100 | CCC(=O)Nc1ccc(Cl)cc1C | inactive
101 | O=C(O)C(c1c[nH]c2ccc(Cl)cc12)N1CCCN(c2ccc(C(F)(F)F)cn2)CC1 (stereo not drawn) | inactive
102 | OC(c1nc2ccc(F)cc2[nH]1)C(O)c1nc2ccc(F)cc2[nH]1 (stereo not drawn) | inactive
103 | Cc1cccc2nnc(N3CCN(C(=O)c4ccc(F)c(F)c4)CC3)n12 | 28.2 µM (active)
